A selection: hits, their analogues and other compounds. The true share with any hit is near 7.5%.
NPC1 promoter act: activators of NPC1 promoter. Huh7 NPC1 promoter luciferase reporter, 24 h. Potency, µM (highest dose often 9.22 µM), for the others: top-dose activation, actives largely listed as activators. 320,000 tested, 2.4% active. AID 485313; also: % of control where 0% means no effect; nearly all actives have a fitted effect of over 60% in size
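Cells: Huh7 expressing luciferase under the NPC1 promoter, 1500/well. Seeded 2 h, compound added, incubated 24 h at 37 °C. Luciferase reagent, 10 min ambient, then luminescence.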
SMN2 splice up: enhancers of SMN2 splice variant expression | HEK293 SMN2-luciferase splicing reporter, luminescence, 30-36 h | 210,000 tested, 2.8% active | Potency, µM (doses to about 46.1 µM), for inactives: at the highest dose activity change, positive = activation, most hits filed as activators; also: % of control where 0% means no effect; nearly all actives have a fitted effect of over 55% in size
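HEK293 cells carry an SMN2 minigene-luciferase reporter in which exon 7 inclusion puts luciferase in frame. Cells were seeded at 2000 cells/well, attached for 10-12 hours, then exposed to compounds for 30-36 hours at 37C before ONE-Glo luminescence.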
ELG1 genotox: inducers of genotoxicity in HEK293T ELG1-luciferase cells | 330,000 tested, 1.3% active | Potency, µM (series often up to 46 µM), for the others: at the highest dose activity change, positive = activation, usual class: activators | HEK293T ELG1-luciferase reporter, luminescence, 16 h; also: % of control where 0% means no effect; nearly all actives have a fitted effect of over 60% in size
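HEK293T cells expressing luciferase-tagged ELG1 were treated with compound or DMSO for 16 hr at 37°C. Luciferase activity was then read after 30 min with ONE-Glo at room temperature; rising signal flags genetic stress.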
Rab9 promoter act: Rab9 promoter activation | Huh7 Rab9 promoter-luciferase reporter, luminescence, 24 h | Potency, µM (top dose mostly 9.22 µM), for inactives: at the top dose activation, negative = inhibition, usual class: activators | 320,000 tested, 2.8% active; also: % of control where 0% means no effect; nearly all actives have a fitted effect of over 60% in size
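Cell-based reporter: Huh7 stable for Rab9 promoter-driven luciferase, plated in reduced-serum medium with 10% FBS at 1500 cells/well, compound-treated 24 h at 37 °C, luminescence read after 10 min reagent.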
FLuc counter: firefly luciferase modulation, counter-screen for miR-21 project | purified FLuc, Km substrates, luminescence inhibition | 360,000 tested, 6.9% active | Potency, µM (highest dose often 57.5 µM), for the others: top-dose activity change, negative = inhibition, usual class: inhibitors;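 also: plate controls were vehicle for no effect and reference inhibitor for full effect; nearly all actives have a fitted effect of over 55% in size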
Target sequence (P08659 whole entry, looked up): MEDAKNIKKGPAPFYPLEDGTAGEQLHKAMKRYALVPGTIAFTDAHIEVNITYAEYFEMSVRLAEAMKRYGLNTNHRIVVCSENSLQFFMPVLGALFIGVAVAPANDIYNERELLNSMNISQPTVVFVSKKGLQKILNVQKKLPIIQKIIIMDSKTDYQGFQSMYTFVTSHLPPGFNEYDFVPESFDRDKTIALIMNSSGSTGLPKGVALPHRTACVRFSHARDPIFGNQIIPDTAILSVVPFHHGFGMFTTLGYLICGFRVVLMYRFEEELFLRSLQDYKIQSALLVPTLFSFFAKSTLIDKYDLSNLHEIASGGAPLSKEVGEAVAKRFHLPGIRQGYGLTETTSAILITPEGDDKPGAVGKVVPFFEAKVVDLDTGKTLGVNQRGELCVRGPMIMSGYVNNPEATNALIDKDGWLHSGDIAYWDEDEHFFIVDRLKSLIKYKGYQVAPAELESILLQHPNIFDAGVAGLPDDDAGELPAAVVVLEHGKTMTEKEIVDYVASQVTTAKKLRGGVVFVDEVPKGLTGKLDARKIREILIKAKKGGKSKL
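Purified P. pyralis luciferase (10nM final) with 10uM D-luciferin and 10uM ATP (Km levels) in 50mM Tris acetate pH 7.5, 10mM Mg acetate, 0.01% Tween-20, 0.05% BSA; qHTS 6-point titration, ~60 µM downward; luminescence read.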
Luc counter: Kinase-Glo luciferase inhibition (counter-screen); Kinase-Glo luciferase, ATP luminescence, 8 min; Q27757; Potency, µM (highest dose often 38.3 µM), for the others: at the highest dose activity change, negative = inhibition, most hits filed as inhibitors; AID 1379; 200,000 tested, 0.28% active; also: % is scaled to controls: 0 for no effect and ±100 for the full control effect; nearly all actives have a fitted effect of over 60% in size
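Compound is pinned into ATP-containing buffer (10 uM ATP, imidazole pH 7.2, 7 mM MgCl2). Kinase-Glo luciferase reagent is then added. Light output is recorded following an 8-min room-temperature incubation.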
An asterisk follows results filed as active; u = inconclusive; x = no result given; [ ] = another dose, or the depositor's remark. Calls follow the shape of the dose curve; as a rule, active = well fitted curve in the direction sought with a large enough effect; inconclusive = small, poorly fitted or top-dose-only effect, or another doubt; inactive = no such curve, though single readings can be large; an effect the other way counts as inactive or inconclusive. Potency is read from the fitted curve at half-maximal effect.

SMILES	NPC1 promoter act	SMN2 splice up	ELG1 genotox	Rab9 promoter act	FLuc counter	Luc counter
O=C(c1ccccc1)c1ccc(O)cc1O	-1%	x	2%	-6%	u	x
CCCCC1CCC(C(=O)N(C)CC(=O)Nc2cccc(F)c2)CC1 (stereo not given)	-3%	x	-8%	-5%	4%	x
O=C(c1cc(-c2ccc(F)cc2)on1)N1CCCCCC1	0.89µM*	x	u	1.4µM*	5.4µM*	x
Cc1ccc2nc(-c3ccc(NC(=O)COC(=O)c4cncc(Br)c4)cc3)sc2c1	u	0.56µM*	1.3µM*	0.32µM*	1.7µM*	-2%
O=C(/C=C/c1ccco1)c1cccnc1	2%	x	-2%	1%	-7%	x
CCCCN1C(=O)CC(Nc2ccc(CC)cc2)C1=O (stereo not given)	12%	u	16µM*	25%	13µM*	-1%
Cc1ccc(OCc2ccc(C(=O)NN)o2)c([N+](=O)[O-])c1	9%	x	3%	-3%	u	x
O=C(Nc1nnc(-c2ccc(Br)cc2)o1)c1cccc(N2C(=O)CCC2=O)c1	1%	x	2%	0%	12µM*	x
CCOC(=O)c1ccc(N2N=C(C)/C(=C/C=C/c3ccco3)C2=O)cc1	-6%	7%	18%	-2%	u	-11%
O=C(COC(=O)c1cnccn1)c1ccc(-c2ccccc2)cc1	-1%	x	2%	-5%	u	x
CC(C)N=c1scc(-c2cccs2)n1/N=C/c1ccc(O)c(O)c1O	2%	3%[1.84 µM]	u	5%	24µM*	-1%
O=C(CCNC(=O)c1ccco1)Nc1ccccc1OC(F)F	0%	x	-1%	3%	1%	x
C/C(=N/NC(=O)c1ccccc1)C(=O)O	3.5µM*	x	u	3.5µM*	3.4µM*	-16%
COCCNc1oc(/C=C/c2ccccc2)nc1C#N	u	x	18µM*	3.5µM*	11µM*	x
O=C(Nc1ccc2c(c1)OCO2)c1cc(-c2cccc(O)c2)on1	7%	x	10%	-2%	2.1µM*	x
COc1ccc(N=C2C(=Nc3ccc(OC)cc3)N(c3ccccc3)C(=S)N2C(=O)c2ccc(Cl)cc2)cc1	2%	25µM*	u	17%	u	-4%
O=C(Nc1nc2ccccc2s1)C1CCN(C(=O)c2ccco2)CC1	0%	x	-14%	0%	-7%	x
O=C1CCN(S(=O)(=O)c2ccccc2)CCN1CCOCc1ccc(Cl)cc1	-6%	x	-9%	1%	6%	x
O=C(N/N=C/c1ccc(OC(=O)c2ccco2)cc1)c1ccccn1	2.8µM*	x	u	1.8µM*	2.7µM*	-28%
COC1=C/C(=C/c2c(O)c(C#N)c3ccccn23)C=CC1=O	-2%	x	15%	0%	15µM*	x
O=C(NCCn1cccn1)C1CCC(=O)N(CCc2ccccc2)C1 (stereo not given)	-4%	x	5%	4%	0%	x
Cc1ccc2nc(-c3cccc(S(=O)(=O)N(C)C)c3)cn2c1	u	16%	12%	3.2µM*	u	-13%
O=C(Nc1ccc(N2CCOCC2)cc1)c1ccncc1	1%	3%	8%	18%	u	-3%
CCc1ccc(C(=O)COC(=O)c2ccccc2OC)cc1	2.2µM*	x	u	3.2µM*	0.48µM*	x
COc1ccc(Cn2c(-c3ccc(Br)cc3)c[n+]3ccccc23)cc1	1%	11µM*	17%	9%	11µM*	-7%
SMILES	NPC1 promoter act	SMN2 splice up	ELG1 genotox	Rab9 promoter act	FLuc counter	Luc counter
N/C(=N\OC(=O)COc1ccc2ccccc2c1Br)c1ccncc1	11%	1%	u	2%	21µM*	0%
CN(CC(=O)N1CCN(Cc2ccccc2)CC1)S(=O)(=O)c1cccc2nsnc12	0%	x	-7%	-10%	3%	x
COc1ccc(CCNC(=O)CNS(=O)(=O)c2ccc(F)c(Cl)c2)cc1OC	6%	x	-1%	0%	0%	x
Clc1ccc(-c2nc(Cc3ccccc3)no2)cc1	u	0%	21µM*	u	12µM*	1%
Cc1nn(Cc2c(F)c(F)c(F)c(F)c2F)c(C)c1NC(=O)c1cccc(COc2ccc(Cl)cc2)c1	u	18µM*	13%	u	12µM*	-3%
COc1ccccc1NC(=O)CSc1nc2ccccc2c2nc(-c3ccccc3)nn12	x	x	x	x	-2%	x
CS(=O)(=O)c1ccc(Cl)c(NC(=O)CSc2n[nH]c(-c3cccs3)n2)c1	1%	x	3%	-1%	u	x
O=C(Nc1ccc(-c2csc(Nc3cccc(C(F)(F)F)c3)n2)cc1)c1ccccc1	0%	x	-11%	-11%	-1%	x
Cc1cccc(NS(=O)(=O)c2ccc(C3CCCCC3)cc2)c1	-5%	-38%	-10%	-2%	6%	-1%
O=C(/C=C/c1ccc(Cl)cc1Cl)OCC(=O)N1CCCC1	-4%	x	4%	12%	15µM*	x
COc1ccc(CC(=O)NCc2nnc(SCC(=O)Nc3ccccc3)n2C)cc1	-6%	0%	-2%	3%	u	3%
O=C(COC(=O)c1ccc(Br)o1)Nc1ccc(Br)cc1	3%	x	3%	9%	-1%	x
O=C(/C=C\c1ccccc1)Nc1nccs1	1.6µM*	4µM*	u	0.89µM*	1.9µM*	-18%
CC(C)(C)OC(=O)N1CCC(c2c(C(=O)N3CCC(c4ccccc4)C3)cnn2-c2ccc(Cl)cc2)CC1 (stereo not given)	x	x	x	x	5%	x
COc1cccc(-c2noc(-c3ccc4c(c3)OCO4)n2)c1	2.5µM*	x	1.8µM*	0.56µM*	0.54µM*	x
CCOc1ccc(S(=O)(=O)Nc2nc3ccccc3nc2Nc2ccc(OC)cc2)cc1	x	-6%	x	x	13µM*	x
COc1ccccc1C(=O)COC(=O)c1ccc(N(C)C)cc1	3.2µM*	22µM*	u	3.5µM*	5.4µM*	-4%
c1ccc(OCCCCn2cnc3ccccc32)cc1	-3%	-41%	11%	-4%	-18%	-1%
CC(C)c1ccc(NS(=O)(=O)c2ccc3[nH]cc(C(=O)N4CCCC4)c(=O)c3c2)cc1	x	5%	x	x	u	x
Cc1cc(C)n(C(C)CNS(=O)(=O)c2ccc(Cl)cc2)n1 (stereo not given)	1%	x	0%	-4%	2%	x
COc1ccc(/C=C/C(=O)O/N=C(\N)c2ccccc2)cc1OC	u	u	u	u	17µM*	0%
Cc1ccc(CSc2nc3ccc(NC(=O)COc4ccccc4F)cc3s2)cc1	x	x	x	x	-11%	x
C=CCOc1ccc(/C=C/C(=O)OCC(=O)NCC(=O)Nc2c(C)cc(C)cc2C)cc1	-4%	x	-4%	20%	-4%	x
Clc1ccc2nc(CSc3nncn3-c3ccccc3)cn2c1	-2%	-8%	0%	1%	5%	-1%
CC(Oc1ccc(Cl)cc1Cl)C(=O)Nc1cccc(O)c1 (stereo not given)	0%	-1%	17%	-4%	17µM*	1%

Source: PubChem
